IEC-6 tox: IEC-6 cytotoxicity, counter-screen for KLF5 inhibitors. 290,000 tested, 0.78% active. inhibition, % at 5 µM. AID 1825. luminescence viability; in the data active = inhibition above about 22%;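 note: 0% = plate median of test compound wells and 100% = cytotoxic reference compound wells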
aSyn 5UTR inh: 5' untranslated region of α-synuclein, MLPCN primary screen; alpha-synuclein 5'UTR reporter, inhibitor activity; 300,000 tested, 0.82% active; AID 1813; inhibition, % (tested at 7.5 µM); in the data active = inhibition above about 60%;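 note: H4 neuroglioblastoma cells stably carrying SNCA 5'UTR luciferase fusion; 0% = DMSO wells and 100% = positive control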
Ba/F3 V617F tox: reduce viability of Ba/F3 cells dependent on JAK2V617F | AID 1446 | Ba/F3 EpoR-JAK2V617F viability, ATP luminescence | 220,000 tested, 1.1% active | inhibition, % at 5.6 µM;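 active = inhibition above the campaign mean plus 3 SD over all tested compounds, cut at about 24% in these data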;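 note: cytokine-independent growth of Ba/F3 cells driven by EpoR plus mutant JAK2; 0% = DMSO-treated cells and 100% = JAK inhibitor I control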
BaF3 parental: parental Ba/F3 viability inhibition as JAK2V617F counter-screen. CellTiter-Glo ATP luminescence. inhibition, % at 5.6 µM. 220,000 tested, 1.1% active;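 active = inhibition above a per-campaign cutoff, the mean inhibition of all tested compounds plus 3 SD, cut at about 27% in these data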;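 note: 0% = DMSO wells and 100% = JAK Inhibitor I control wells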
APP transl inh: APP translation inhibition; SH-SY5Y APP 5'UTR-luciferase reporter, luminescence; 190,000 tested, 0.82% active; AID 1285; inhibition, % at 2 µM;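 active = inhibition above a set limit, derived from the sample mean plus 3 SD, cut at about 45% in these data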
KLF5 inhibitor: kruppel-like factor 5 inhibition. DLD-1 KLF5 promoter-luciferase reporter, luminescence. inhibition, % at 5 µM. 290,000 tested, 0.23% active. AID 1700;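 active = inhibition above a per-plate limit of that plate's mean compound inhibition plus 3 SD, cut at about 60% in these data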;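 note: 0% = DMSO wells and 100% = LY294002 at 200 µM; higher means less KLF5 promoter-driven luciferase light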
* hit, by the source's call; . = no result given. Shown are actives, neighbours in structure and some others; about 2.1% of the full set was active somewhere.

SMILES	IEC-6 tox	aSyn 5UTR inh	Ba/F3 V617F tox	BaF3 parental	APP transl inh	KLF5 inhibitor
O=C(N/N=C/c1cccs1)c1n[nH]c2c1CCC2	7	68*	0	0	-6	-71
COc1ccc(/C=C/C(=O)NC(=S)NNC(=O)c2cccnc2)cc1	-1	0	-4	8	5	-68
CCOc1ccc(-c2cc(CCCC(=O)NCCc3ccccc3)no2)cc1	2	62*	2	3	14	-15
Cc1c(NC(=O)C(C)N2C(=O)NC3(CCC(C)CC3)C2=O)c(=O)n(-c2ccccc2)n1C (stereo unspecified)	8	10	3	2	-1	-8
COc1ccc(-c2nc(NC(=O)C3CC(=O)N(c4ccc5c(c4)OCCO5)C3)sc2C)cc1 (stereo unspecified)	6	-1	45*	53*	-6	-11
Cc1csc2ncnc(NCCc3ccccn3)c12	-2	3	37*	77*	-20	-27
CC(C)(C)SCCNC(=O)/C=C/c1ccccc1	0	-113	0	45*	.	-42
Cc1c(-c2ccc(Cl)cc2)[n+](=O)c(-c2ccccc2)cn1[O-]	-4	-118	-3	-2	.	-23
CC(C)Cn1c(=O)c(C(=O)Nc2ccncc2)c(O)c2ccccc21	.	66*	.	.	.	.
Cc1ccc2c(C(=O)CN3CCC(C(N)=O)CC3)c(C)[nH]c2c1	6	14	.	.	.	-22
CC[n+]1c(/C=C2/C=C(C)CC(C)(C)C2)sc2ccc(OC)cc21	-8	-11	64*	59*	0	-26
CSCc1ccc(C(=O)NC(C)c2cnn(-c3ccccn3)c2C)o1 (stereo unspecified)	8	-37	.	.	.	-34
Cc1ccc(-n2nc3cc(C)c(NC(=S)NC(=O)/C=C/c4ccco4)cc3n2)cc1	3	-257	68*	63*	-43	-55
CN(C)S(=O)(=O)c1ccc(C(=O)Nc2nnc(-c3ccc4c(c3)CCCC4)o2)cc1	0	69*	-3	1	-17	-47
CCOC(=O)CNC(=O)Cn1cnc2c(nnn2-c2ccc(F)cc2)c1=O	2	1	-4	96*	-6	6
N#CCCN1CCN(C(=S)c2ccc(-c3ccc(Cl)cc3)o2)CC1	-5	-88	-2	93*	5	-35
Cc1ccsc1/C=N/NC(=O)c1ccncc1	1	-25	1	2	-3	7
Cc1cnc(NC(=O)c2sc(Nc3ccccc3)nc2N)o1	0	-115	0	3	.	-59
COc1cc(C(=O)N/N=C/c2ccc(OC)c(CN3CCN(c4ccc(F)cc4)CC3)c2)ccc1O	2	-29	-1	2	0	-33
N#C/C(=C\c1ccc(N2CCOCC2)o1)c1nc2ccccc2[nH]1	-3	15	1	2	-156	-8
CC(C)Oc1ccc(Cc2cnc(N)nc2N)cc1	-4	8	10	4	9	-8
CCOc1ccc(-c2cnc3ccccc3n2)cc1	3	92*	-3	-1	.	27
Cc1ccc(N=Nc2ccc(O)c3ncccc23)cc1C	4	74*	-1	4	27	-27
c1cn(CCCNC2CCCCCCC2)cn1	.	-16	.	.	.	.
O=C(OCc1ccccc1)N1CCCC1/C=C/CN1CCOCC1 (stereo unspecified)	1	15	0	2	63*	-4
SMILES	IEC-6 tox	aSyn 5UTR inh	Ba/F3 V617F tox	BaF3 parental	APP transl inh	KLF5 inhibitor
COc1ccc(CCNS(=O)(=O)c2ccc(N3CCCC3=O)cc2)cc1	-2	-19	-3	3	-5	-42
O=C(CN1C(=O)c2ccccc2S1(=O)=O)c1ccccc1	4	.	-5	0	3	14
Cc1ccc(C(=O)O/N=C(\N)c2ccccc2)c(Cl)c1	-7	85*	-3	0	.	-92
O=C(Nc1ccc(Cl)cc1)Nc1ccc(N2CCCC2)c(S(=O)(=O)Nc2ccccc2Cl)c1	4	35	53*	37*	4	-25
Cc1ccc(CC(=O)Nc2ccncc2)cc1	2	-31	36*	42*	11	-12
CC1(C)Cc2c(sc3[nH]c(=O)n(CC(=O)NCC4CCCO4)c(=O)c23)CO1 (stereo unspecified)	5	3	.	.	.	-2
COc1ccc(CCCC(=O)N/N=C/c2cccc(OC)c2O)cc1C	3	74*	-2	6	12	-18
CCCNc1c(NS(=O)(=O)c2ccc3c(c2)CCCC3)c(=O)oc2ccccc12	2	1	.	.	.	13
Cc1cc(=O)oc2c(C)c(OCC(=O)N3CCC(C(=O)O)CC3)ccc12	-5	3	.	.	.	-13
